Hits are enriched below; roughly 4.6% of the tested compounds scored in any of these assays.
D1 antag: Antagonist of Human D 1 Dopamine Receptor: qHTS. 360,000 compounds, 3.2% hits. D(1A) dopamine receptor (Homo sapiens), P21728. HEK293 TREx D1 cells, calcium flux, dopamine EC80; hits give low values. AID 504652, 2011. activity change, negative = inhibition, % at 10 µM; in the data active = activity change below about -30%; also: % is scaled to controls: 0 for no effect and ±100 for the full control effect
Target sequence (P21728 whole entry, looked up): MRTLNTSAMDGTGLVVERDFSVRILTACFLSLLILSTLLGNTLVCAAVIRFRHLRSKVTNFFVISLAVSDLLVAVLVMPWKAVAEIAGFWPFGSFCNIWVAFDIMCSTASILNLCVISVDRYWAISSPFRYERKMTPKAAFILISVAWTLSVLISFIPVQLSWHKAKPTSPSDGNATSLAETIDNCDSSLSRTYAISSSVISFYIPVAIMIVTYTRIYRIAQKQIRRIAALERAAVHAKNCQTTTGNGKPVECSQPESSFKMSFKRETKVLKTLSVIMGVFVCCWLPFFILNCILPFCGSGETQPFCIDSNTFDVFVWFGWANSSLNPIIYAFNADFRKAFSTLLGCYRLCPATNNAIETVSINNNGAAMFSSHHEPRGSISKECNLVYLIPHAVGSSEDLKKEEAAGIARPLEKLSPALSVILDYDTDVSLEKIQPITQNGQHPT
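Cells carrying a force-coupled, tetracycline-inducible human D1 receptor report calcium flux. Each well gets a 10 s baseline, compound with 180 s monitoring, then an EC80 dopamine stimulus with a second 180 s kinetic read.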
TRHR agonist: qHTS for Small Molecule Agonists and Allosteric Enhancers of Human TRH Receptor: Primary Screen for Agonists. Thyrotropin-releasing hormone receptor (Homo sapiens), P34981. TRHR cells, calcium flux fluo-8, FDSS agonist mode. activation, % at 2 µM. 360,000 compounds, 0.18% hits; also: 0% is about no effect
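TRHR-expressing cells, plated overnight in medium with 10% serum, were loaded with fluo-8 calcium dye at room temperature. After a 10 s baseline, library compound was pin-added and calcium release was recorded kinetically (ex 480/em 530) as agonist response.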
D1 ag: Allosteric Agonists of the Human D1 Dopamine Receptor: qHTS | activation, % at 2 µM | AID 504660, 2011 | D(1A) dopamine receptor (Homo sapiens), P21728 | 360,000 compounds, 1% hits | HEK293 T-REx D1 cells, calcium flux, agonist mode; also: 0% is about no effect
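Agonism was scored from calcium flux recorded over 180 s (1 read/s) after pintool compound addition, following a 10-cycle baseline. Cells were inducible force-coupled HEK293 TREx D1, plated overnight at 30 C and loaded with no-wash calcium dye.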
D1 potentiator: Potentiators of Human D1 Dopamine Receptor: qHTS; potentiation, % at 10 µM; 360,000 compounds, 0.036% hits; D(1A) dopamine receptor (Homo sapiens), P21728; HEK293 TREx D1 cells, calcium flux, dopamine EC20 potentiation; in the data active = potentiation above about 30%; also: 0% is about no effect
TRHR PAM: qHTS for Small Molecule Agonists and Allosteric Enhancers of Human TRH Receptor: Primary Screen for Enhancers | enhancement, % at 2 µM | 360,000 compounds, 0.66% hits | TRHR cells, fluo-8 calcium fluorescence, EC20 TRH enhancement | Thyrotropin-releasing hormone receptor (Homo sapiens), P34981; in the data active = enhancement above about 30%; also: 0% is about no effect
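TRHR-expressing cells loaded with fluo-8 calcium dye were read kinetically (ex 480/em 530) during compound addition, then stimulated with an EC20 of TRH (10 nM final). Enhancement of the Gq-mediated intracellular calcium response was scored.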
Numbers without * were called inactive. Rule as the data show it, unless noted: active = activation above about 30%; inactive = the rest.

How did Cc1ccccc1CCNC(=O)C1CCCN(c2cnccn2)C1 (configuration not stated) do in these assays?
D1 antag: 4; TRHR agonist: 0; D1 ag: -1; D1 potentiator: 0; TRHR PAM: -6

What do the screens show for `COc1ccc(C)cc1NC(=O)C(OC(=O)c1ccc([N+](=O)[O-])o1)c1ccccc1` (configuration not stated)?
D1 antag: -48*; TRHR agonist: -1; D1 ag: 0; D1 potentiator: 0; TRHR PAM: -5

How did COc1ccc(NC(=O)CSc2nnnn2-c2ccccc2OC)c(OC)c1 do in these assays?
D1 antag: -68*; TRHR agonist: 0; D1 ag: 7; D1 potentiator: -5; TRHR PAM: -1

How did CCc1ccc(NC(=O)Cn2c(=O)n(CCC(=O)N3CCc4ccccc4C3)c(=O)c3ccccc32)cc1 do in these assays?
D1 antag: -31*; TRHR agonist: 1; D1 ag: -1; D1 potentiator: -1; TRHR PAM: 5

What do the screens show for `Cc1cccc(N2CCN(C(=O)CN3C(=O)COc4ccc(S(=O)(=O)N5CCOCC5)cc43)CC2)c1C`?
D1 antag: 6; TRHR agonist: -1; D1 ag: 0; D1 potentiator: 0; TRHR PAM: 0

What do the screens show for `COc1ccc(C(=O)O)cc1NC(=S)NC(=O)CSc1ccc(Cl)cc1`?
D1 antag: -74*; TRHR agonist: 0; D1 ag: 3; D1 potentiator: -3; TRHR PAM: -3

How did COc1ccc(Cl)cc1S(=O)(=O)Nc1cccc(-c2ccc(N3CCOCC3)nn2)c1 do in these assays?
D1 antag: -9; TRHR agonist: 0; D1 ag: 1; D1 potentiator: 5; TRHR PAM: 32*

Results for C=CCOc1ccccc1CNCCc1ccc(S(N)(=O)=O)cc1 ?
D1 antag: -10; TRHR agonist: 0; D1 ag: 9; D1 potentiator: 2; TRHR PAM: 5

Results for CCN1CCN(c2nnc(-n3cccc3C(=O)NCc3ccccc3OC)s2)CC1 ?
D1 antag: 5; TRHR agonist: 0; D1 ag: 2; D1 potentiator: -5; TRHR PAM: 2

Results for Cc1cc2nc(C)c(=O)n(C)c2cc1C ?
D1 antag: -38*; TRHR agonist: 0; D1 ag: -1; D1 potentiator: -8; TRHR PAM: 11

How did CCc1ccc(S(=O)(=O)c2cn(CC)c3cc(N4CCOCC4)c(F)cc3c2=O)cc1 do in these assays?
D1 antag: 13; TRHR agonist: 0; D1 ag: -1; D1 potentiator: 4; TRHR PAM: 5

How did COc1ccc(NC(=O)c2sc3nc(-c4cc5ccc(OC)cc5oc4=O)[nH]c(=O)c3c2C)cc1 do in these assays?
D1 antag: 8; TRHR agonist: 0; D1 ag: 0; D1 potentiator: -4; TRHR PAM: 6

What do the screens show for `CCCCCCn1c(O)c(/C=C2\C=NN=C2c2ccccc2)sc1=S`?
D1 antag: 11; TRHR agonist: -1; D1 ag: 3; D1 potentiator: 0; TRHR PAM: 33*

How did CSc1ccccc1NC(=O)c1c(Br)cnn1C do in these assays?
D1 antag: -33*; TRHR agonist: 2; D1 ag: 1; D1 potentiator: 3; TRHR PAM: 4

What do the screens show for `O=C(NCc1ccc(N2CCCC2=O)cc1)c1cc(COc2c(F)cccc2F)on1`?
D1 antag: -32*; TRHR agonist: 0; D1 ag: 18; D1 potentiator: -6; TRHR PAM: 0

Results for CCN(CC)CCNC(=O)c1ccc2c(c1)NC(=O)c1ccccc1S2 ?
D1 antag: -30*; TRHR agonist: 2; D1 ag: 1; D1 potentiator: -4; TRHR PAM: -4

How did COc1ccc(N(CC(=O)Nc2ccccc2C)S(=O)(=O)c2ccccc2[N+](=O)[O-])c(OC)c1 do in these assays?
D1 antag: -5; TRHR agonist: 0; D1 ag: 2; D1 potentiator: -4; TRHR PAM: -3

Results for CC(C)c1c(C(=O)N/N=C/c2ccoc2)nnn1-c1nonc1N ?
D1 antag: 5; TRHR agonist: 0; D1 ag: 16; D1 potentiator: 6; TRHR PAM: 9

How did COc1ccc(Cc2nc3c4cnn(-c5cccc(F)c5)c4ncn3n2)cc1 do in these assays?
D1 antag: -2; TRHR agonist: 0; D1 ag: -1; D1 potentiator: 3; TRHR PAM: 7

What do the screens show for `Cc1cc2nc(NCCCO)n(CC(=O)c3cc(C(C)(C)C)c(O)c(C(C)(C)C)c3)c2cc1C`?
D1 antag: 6; TRHR agonist: 0; D1 ag: 5; D1 potentiator: 1; TRHR PAM: -1

What do the screens show for `NC(=O)COc1c(-c2ccc(Br)o2)oc2ccccc2c1=O`?
D1 antag: 2; TRHR agonist: 0; D1 ag: 1; D1 potentiator: 18; TRHR PAM: 0

How did COCCCNC(=O)NC(CCC(C)C)c1c(-n2cccc2)sc2c1CCN(C)C2 (configuration not stated) do in these assays?
D1 antag: -2; TRHR agonist: 1; D1 ag: 1; D1 potentiator: -2; TRHR PAM: 8

What do the screens show for `COc1cccc(NC(=O)CSc2nc3ccccc3c(=O)n2C)c1`?
D1 antag: 1; TRHR agonist: -1; D1 ag: 50*; D1 potentiator: 7; TRHR PAM: -4

What do the screens show for `Cc1ccc(C)c(Cn2c(=O)n(CCc3ccccc3)c(=O)c3c(C)c(C)sc32)c1`?
D1 antag: 5; TRHR agonist: 0; D1 ag: 0; D1 potentiator: 1; TRHR PAM: -3

What do the screens show for `Cc1cc(S(=O)(=O)Nc2cccc(C(=O)O)c2)c(C)c(S(=O)(=O)c2ccccc2)c1`?
D1 antag: -9; TRHR agonist: 0; D1 ag: 1; D1 potentiator: -1; TRHR PAM: -2

What do the screens show for `CCOC(=O)NC(=O)c1cn(Nc2ncc(C(F)(F)F)cc2Cl)c(=O)[nH]c1=O`?
D1 antag: -20; TRHR agonist: 0; D1 ag: 3; D1 potentiator: -5; TRHR PAM: -1

Results for O=C(Nc1cccc(CNCCc2c[nH]c3ccccc23)c1)c1ccccc1Cl ?
D1 antag: -41*; TRHR agonist: 1; D1 ag: 32*; D1 potentiator: -7; TRHR PAM: 0

Results for Cc1ccccc1-c1noc(-c2ccccc2C(=O)NCC2CCCO2)n1 (configuration not stated) ?
D1 antag: -30*; TRHR agonist: 0; D1 ag: 0; D1 potentiator: -1; TRHR PAM: -7

Screening results as filed in PubChem.
